Source: PubChem BioAssay (NCATS)
Records with an inconclusive call do not appear. A number with no mark means an inactive call. Active and inactive are the calls of the source. The call rests on the fitted dose curve; in most records, active means well fitted cell-killing curve with a large enough effect; inconclusive means small, poorly fitted or top-dose-only effect; inactive means flat fitted curve, though single readings scatter.

Assay: Cell Viability - NIH 3T3 (AID 541);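 further: plate controls were DMSO alone for no effect and tamoxifen positive control for full effect; nearly all actives have a fitted effect of over 25% in size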
Settings: NIH 3T3 cell viability, qHTS; activity change, negative = cytotoxicity: at 92.2 µM (top of the series)
Text: NIH Chemical Genomics Center [NCGC]
NIH Molecular Libraries Screening Centers Network [MLSCN]
National Institutes of Environmental Health Sciences [NIEHS]
National Toxicology Program [NTP]
We have developed a 1536-well cell-based assay for quantitative high throughput screening (qHTS) against a number of cell lines to determine in vitro cytotoxicity of small molecules. This particular assay uses the NIH 3T3 fibroblast cell line which is established from NIH Swiss mouse embryo.
NCGC Assay Protocol Summary:
The CellTiter-Glo luminescent cell viability assay (Promega) is a homogeneous method to measure the number of viable cells in culture. The end point readout of this assay is based on quantitation of intracellular ATP, an indicator of metabolic activity, using the luciferase reaction. Luciferase catalyzes the oxidation of beetle Luciferin to oxyluciferin and light in the presence of ATP. The luminescent signal is proportional to amount of ATP present.
Using the CellTiter-Glo luminescent cell viability assay, the amount of cellular ATP was measured in the NIH 3T3 cell line with complete culture medium following compound treatment for 40 hours. The assay was performed in opaque white Kalypsys 1536-well plates. In the screen, tamoxifen and doxorubicin were used as positive controls. Library compounds were measured for their ability to cause acute toxicity in the cell line, as reflected by a decrease in intracellular ATP levels, in a concentration-dependent manner. […] AC50 values were determined from concentration-response data modeled with the standard Hill equation.
qHTS protocol for CellTiter Glo NIH 3T3 cellular assay
[Step] [Parameter] [Value] [Description]
1. Reagent; 5 uL; 1000 NIH 3T3 cells/well
2. Time; 5 hr; 37 °C incubation
4. Controls; 23 nL; Tamoxifen 0.34 uM to 100 uM & Doxorubicin 0.02 nM to 100 uM
5. Time; 40 hr; 37 °C incubation
6. Reagent; 5 uL; CellTiter Glo reagent
7. Time; 20 min; Room Temperature
8. Detection; Luminescence; Viewlux plate reader
Keywords: cell viability, cytotoxicity, NIH 3T3 cell line, luminescence, NTPHTS, NTPHTS_NCGC, NIEHS, EPA, DSSTox, MLSMR, MLSCN, NIH Roadmap, qHTS, NCGC

Structure (SMILES) | activity change, negative = cytotoxicity
N#C/C(N)=C(/N)C#N | -21.1%
O=C(Cl)OCc1ccccc1 | 2.43%
C=C(Cl)CSC(=S)N(CC)CC | -85.8% (active)
CCBr | -11.6%
CC(C)(COCC1CO1)COCC1CO1 (stereo not given) | -105% (active)
CCOC(=O)CC(SP(=O)(OC)OC)C(=O)OCC (stereo not given) | -1.15%
O=S(=O)(O)F | -22.5%
Nc1c(Br)cc([N+](=O)[O-])cc1[N+](=O)[O-] | -20.9%
CCCCOCC1CO1 (stereo not given) | -12.9%
CN(C)c1ccc(N)cc1 | -87% (active)
CC(C)[N+](=O)[O-] | -0.885%
CC(=O)[O-].CC(=O)[O-].CC(=O)[O-].[Cr+3] | 3.09%
CN(C)C(=O)Nc1ccc(Cl)cc1 | -8.73%
OCCOCCO | 5.42%
Cl/C=C\Cl | 0.835%
O=C(O)c1cccc(Cl)c1 | -0.399%
Clc1ccc(C(Cl)(Cl)Cl)cc1Cl | 7.52%
N#CC(Cl)(Cl)Cl | -1.78%
O=C(Cl)c1ccccc1F | 0.571%
CN(C)c1ccccc1 | -0.602%

Structure (SMILES) | activity change, negative = cytotoxicity
CCOP(=S)(OCC)Oc1nc(Cl)c(Cl)cc1Cl | -9.73%
BrCCc1ccccc1 | -26.3%
ClCC(Cl)CCl | 4.78%
OCC(Cl)CCl (stereo not given) | -3.07%
C=CC(=O)OCCN(C)C | 9.2%
ClC(Cl)C(Cl)Cl | 9.83%
ClP(Cl)(Cl)(Cl)Cl | -6.09%
O=S(=O)(Cl)c1ccccc1 | -155% (active)
ClC(Cl)(Cl)C(Cl)(Cl)Cl | -7.39%
Cl/C=C/Cl | -20%
CC(C)OS(C)(=O)=O | -17.5%
ClCc1ccccc1 | -0.887%
ClC(Cl)c1ccccc1 | 4.43%
Cc1ccc([N+](=O)[O-])cc1 | -9.07%
O=[N+]([O-])c1ccc(Cl)c(Cl)c1Cl | -117% (active)
N#CCCCCC#N | -10.6%
CCN(CC)N=O | 0.0799%
CC(Cl)CCl (stereo not given) | 17.2%
CCC#N | -10.3%
O=[N+]([O-])c1cccc(CCl)c1 | -132% (active)
